Laboratory results published in ChEMBL document CHEMBL2218924, “A broad activity screen in support of a chemogenomic map for kinase signalling research and drug discovery” (Biochem J, 2013).

Target: Mitogen-activated protein kinase 11 (Homo sapiens) (UniProt Q15759)
Conditions: at 10 µM

Mitogen-activated protein kinase 11 (Homo sapiens), sequence (Q15759 whole entry): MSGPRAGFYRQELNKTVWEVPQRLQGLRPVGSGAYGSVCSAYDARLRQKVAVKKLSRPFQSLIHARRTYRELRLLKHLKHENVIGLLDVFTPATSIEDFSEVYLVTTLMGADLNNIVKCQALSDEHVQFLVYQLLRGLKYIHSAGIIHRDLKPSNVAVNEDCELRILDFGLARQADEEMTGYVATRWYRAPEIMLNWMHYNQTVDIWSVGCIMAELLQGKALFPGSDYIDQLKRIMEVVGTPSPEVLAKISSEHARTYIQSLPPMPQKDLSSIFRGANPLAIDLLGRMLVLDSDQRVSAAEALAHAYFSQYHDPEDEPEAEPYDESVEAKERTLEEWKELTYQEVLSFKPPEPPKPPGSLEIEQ

| SMILES | residual activity |
| --- | --- |
| Nc1cccc(-c2cc3c(Oc4cccc(O)c4)ncnc3[nH]2)c1 | 7% |
| Cc1cccc(-c2[nH]c(C(C)(C)C)nc2-c2ccc3c(c2)OCO3)n1 | 64% |
| COc1cc2ncnc(Nc3ccc(NC(=O)c4ccccc4)cc3)c2cc1OC | 97% |
| Cn1nc2c3c(cccc31)C(=O)c1ccccc1-2 | 92% |
| c1ccc2c(-c3ccncc3)c[nH]c2c1 | 98% |
| O=C(Nc1cccc(Nc2nccc(Nc3cccc(C(F)(F)F)c3)n2)c1)C1CC1 | 88% |
| CC(C)n1cnc2c(NCc3ccccc3)nc(NCCCO)nc21 | 109% |
| COc1cc2ncnc(Nc3ccc(Oc4ccccc4)cc3)c2cc1OC | 90% |
| O=C(O)c1ccc2c3c1cccc3c(=O)n1c3ccccc3nc21 | 48% |
| Cn1cnc2cc3c(Nc4cccc(Br)c4)ncnc3cc21 | 89% |
| O=C1Nc2ccc(Br)cc2/C1=C\c1cc2c([nH]1)CCCC2 | 79% |
| c1ccc(-c2n[nH]cc2-c2ccnc3ccccc23)nc1 | 76% |
| CC(=O)c1ccc(N2CCOCC2)cc1O | 104% |
| Cc1cncc2cccc(S(=O)(=O)N3CCCN(C(=O)CN)C[C@H]3C)c12 | 95% |
| Cc1ccc(S(=O)(=O)/C=C/C#N)cc1 | 104% |
| O=C1NC(=O)c2cc(Nc3ccc(F)cc3)c(Nc3ccc(F)cc3)cc21 | 72% |
| C[C@@H](N)[C@H]1CC[C@H](C(=O)Nc2ccncc2)CC1 | 120% |
| Cn1cc(/C=C2\C(=O)Nc3ccc(S(N)(=O)=O)cc32)c2ccccc21 | 99% |
| O=C1Nc2ccccc2/C1=C1/Nc2ccccc2/C1=N\OCCC(O)CO (configuration not stated) | 77% |
| c1ccc(-c2n[nH]c3c2oc2ccccc23)cc1 | 84% |
| NC(=O)c1ccc2[nH]c(-c3ccc(Oc4ccc(Cl)cc4)cc3)nc2c1 | 101% |
| Cc1nc2cc3nc(-c4cccs4)cnc3cc2n1C | 97% |
| CO[C@H]1[C@@H](OC)C[C@H](C)[C@@H](OC)C2=CC(=O)C=C(NC(=O)/C(C)=C/C=C/[C@H](OC)[C@@H](OC(N)=O)/C(C)=C/[C@@H]1C)C2=O | 102% |
| Oc1ccc(-c2nc(-c3ccc(F)cc3)c(-c3ccncc3)[nH]2)cc1 | -1% |
| COc1cc2ncnc(N3CCN(C(=O)Nc4ccc(Oc5ccccc5)cc4)CC3)c2cc1OC | 91% |
| O=C1NC(=O)/C(=C\c2ccc3nccnc3c2)S1 | 102% |
| Oc1ccc(Nc2nc(-c3ccc(Cl)cc3)cs2)cc1 | 105% |
